Records with an inconclusive call do not appear. Unmarked numbers belong to inactive results. Active and inactive are the calls of the source. The call rests on the fitted dose curve; in most records, active means well fitted cell-killing curve with a large enough effect; inconclusive means small, poorly fitted or top-dose-only effect, or effect the other way; inactive means no such curve, though single readings can be large or run the other way.
Assay: Quantitative highthroughput screen to assess conditional lethalithy of SEM cells grown in RPMI1640 with unreated serum (RPMI+s) (AID 1963883);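 on viability: 100% = DMSO wells and 0% = empty wells without cells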
Conditions: SEM B-ALL cells, CellTiter-Glo viability, 48 h; series mostly up to 45.8 µM; viability: at the top concentration
Method in brief: (§1)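 Each medium arm—HPLM with 10% dialyzed FBS, or RPMI1640 with 5 mM glucose and 10% untreated or dialyzed FBS—was screened against an 11-point, 3-fold compound titration for 48 h at 37 °C, with CellTiter-Glo luminescence as endpoint.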
Further: nearly all actives have a fitted effect of over 35% in size.
Potency means the concentration at half of the fitted maximal effect.

Structure (SMILES)	viability [%]	Potency
CCC[C@@H](NC(=O)[C@@H]1[C@H]2CCC[C@@H]2CN1C(=O)[C@@H](NC(=O)[C@@H](NC(=O)c1cnccn1)C1CCCCC1)C(C)(C)C)C(=O)C(=O)NC1CC1	95.1	–
CN(C)CC=CC(=O)Nc1cc2c(Nc3ccc(F)c(Cl)c3)ncnc2cc1O[C@H]1CCOC1	–	743 nM (active)
C[C@H]1C[C@H]2[C@@H]3CCC4=CC(=O)C=C[C@]4(C)[C@@H]3C(=O)C[C@]2(C)[C@@]1(O)C(=O)CO	–	20900 nM (active)
C[C@H]1Oc2cc(cnc2N)-c2c(nn(C)c2C#N)CN(C)C(=O)c2ccc(F)cc21	57.4	–
CCc1cnn2c(NCc3ccc[n+]([O-])c3)cc(N3CCCC[C@@H]3CCO)nc12	–	59 nM (active)
NC1CCC(Nc2nc(Nc3ccc(C(=O)N4CCCCC4)cc3)c3ncn(-c4cccc(F)c4)c3n2)CC1 (configuration not stated)	79.5	–
CC=CC[C@@H](C)C(=O)[C@H]1C(=O)N[C@@H](C(C)C)C(=O)N(C)CC(=O)N(C)[C@@H](CC(C)C)C(=O)N[C@@H](C(C)C)C(=O)N(C)[C@@H](CC(C)C)C(=O)N[C@@H](C)C(=O)N[C@H](C)C(=O)N(C)[C@@H](CC(C)C)C(=O)N(C)[C@@H](CC(C)C)C(=O)N(C)[C@@H](C(C)C)C(=O)N1C	–	14800 nM (active)
C=CCc1cccc(C=NNC(=O)CN2CCN(Cc3ccccc3)CC2)c1O	–	16600 nM (active)
C[C@H](NC(=O)C(C#N)=Cc1cccc(Br)n1)c1ccccc1	–	935 nM (active)
O=C(Nc1c(Cl)cncc1Cl)c1ccc(OC(F)F)c(OCC2CC2)c1	99	–
Cc1c(O)cccc1C(=O)N[C@@H](CSc1ccccc1)[C@H](O)CN1C[C@H]2CCCC[C@@H]2C[C@@H]1C(=O)NC(C)(C)C	89.6	–
O=C1NC(=O)C(=Cc2ccc(-c3ccc(F)cc3O)o2)S1	87.6	–
O=C1Nc2ccc(Cl)cc2C(C#CC2CC2)(C(F)(F)F)O1 (configuration not stated)	72.6	–
O=C(OCC#CCSc1nnc(-c2cccc3ccccc23)o1)c1cc2ccccc2s1	108	–
NC(=O)NN=Cc1ccc([N+](=O)[O-])o1	90.8	–
C[C@@H]1[C@H](O)[C@@H](C)C=CC=CC=CC=CC=CC=CC=C[C@H](O[C@@H]2O[C@H](C)[C@H](O)[C@H](N)[C@@H]2O)C[C@@H]2O[C@](O)(C[C@@H](O)C[C@@H](O)[C@H](O)CC[C@@H](O)C[C@@H](O)CC(=O)O[C@H]1C)C[C@H](O)[C@@H]2C(=O)O	102	–
C=CCNc1c(O)cc2c(O)c1C[C@@H](C)C[C@H](OC)[C@@H](O)[C@@H](C)C=C(C)[C@H](OC(N)=O)[C@@H](OC)C=CC=C(C)C(=O)N2	–	833 nM (active)
N=C1SC(=Cc2ccc(-c3ccc4c(c3)C(=O)NC4=O)o2)C(=O)N1c1ccc(Br)cc1	–	13200 nM (active)
Cc1nc(NC(=O)N2CCC[C@@H]2C(N)=O)sc1-c1csc(C(C)(C)C)n1	–	743 nM (active)
CCCCCOC(=O)Nc1nc(=O)n([C@@H]2O[C@H](C)[C@@H](O)C2O)cc1F (some centres not stated)	95.7	–
CC(=O)OCC(=O)[C@@]1(O)CC[C@H]2[C@@H]3CCC4=CC(=O)CC[C@]4(C)[C@@H]3C(=O)C[C@@]21C	104	–
CCC(C)(C)c1ccc(CC(C)CN2C[C@@H](C)O[C@@H](C)C2)cc1 (some centres not stated)	87.7	–

Assay: Quantitative highthroughput screen to assess conditional lethalithy of SEM cells grown in RPMI1640 with dialyzed fetal bovine serum (RPMI+ds) (AID 1963884);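 on viability: 100% = DMSO control wells and 0% = empty wells without cells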
Conditions: SEM B-ALL cells, RPMI+dialyzed FBS, CellTiter-Glo viability, 48 h; series mostly up to 45.8 µM; viability: at the top concentration
Method in brief: as §1

Structure (SMILES)	viability [%]	Potency
CCC[C@@H](NC(=O)[C@@H]1[C@H]2CCC[C@@H]2CN1C(=O)[C@@H](NC(=O)[C@@H](NC(=O)c1cnccn1)C1CCCCC1)C(C)(C)C)C(=O)C(=O)NC1CC1	106	–
CN(C)CC=CC(=O)Nc1cc2c(Nc3ccc(F)c(Cl)c3)ncnc2cc1O[C@H]1CCOC1	–	1180 nM (active)
C[C@H]1C[C@H]2[C@@H]3CCC4=CC(=O)C=C[C@]4(C)[C@@H]3C(=O)C[C@]2(C)[C@@]1(O)C(=O)CO	–	23500 nM (active)
CCc1cnn2c(NCc3ccc[n+]([O-])c3)cc(N3CCCC[C@@H]3CCO)nc12	–	59 nM (active)
NC1CCC(Nc2nc(Nc3ccc(C(=O)N4CCCCC4)cc3)c3ncn(-c4cccc(F)c4)c3n2)CC1 (configuration not stated)	89.4	–
COc1cc(C)c(C=CC(C)=CC=CC(C)=CC(=O)O)c(C)c1C	89.3	–
C=CCc1cccc(C=NNC(=O)CN2CCN(Cc3ccccc3)CC2)c1O	–	8330 nM (active)
C[C@H](NC(=O)C(C#N)=Cc1cccc(Br)n1)c1ccccc1	–	1320 nM (active)
O=C(Nc1c(Cl)cncc1Cl)c1ccc(OC(F)F)c(OCC2CC2)c1	87.5	–
Cc1c(O)cccc1C(=O)N[C@@H](CSc1ccccc1)[C@H](O)CN1C[C@H]2CCCC[C@@H]2C[C@@H]1C(=O)NC(C)(C)C	91.5	–
C=C1C(=O)OC2C=C(C)CCC=C(C)CCC12 (configuration not stated)	–	23500 nM (active)
O=C(OCC#CCSc1nnc(-c2cccc3ccccc23)o1)c1cc2ccccc2s1	104	–
NC(=O)NN=Cc1ccc([N+](=O)[O-])o1	86.2	–
C[C@@H]1[C@H](O)[C@@H](C)C=CC=CC=CC=CC=CC=CC=C[C@H](O[C@@H]2O[C@H](C)[C@H](O)[C@H](N)[C@@H]2O)C[C@@H]2O[C@](O)(C[C@@H](O)C[C@@H](O)[C@H](O)CC[C@@H](O)C[C@@H](O)CC(=O)O[C@H]1C)C[C@H](O)[C@@H]2C(=O)O	109	–
C=CCNc1c(O)cc2c(O)c1C[C@@H](C)C[C@H](OC)[C@@H](O)[C@@H](C)C=C(C)[C@H](OC(N)=O)[C@@H](OC)C=CC=C(C)C(=O)N2	–	833 nM (active)
CC=CC(=O)N(CC)c1ccccc1C	73.6	–
Cc1nc(NC(=O)N2CCC[C@@H]2C(N)=O)sc1-c1csc(C(C)(C)C)n1	–	1050 nM (active)
CCCCCOC(=O)Nc1nc(=O)n([C@@H]2O[C@H](C)[C@@H](O)C2O)cc1F (some centres not stated)	101	–
CC(=O)OCC(=O)[C@@]1(O)CC[C@H]2[C@@H]3CCC4=CC(=O)CC[C@]4(C)[C@@H]3C(=O)C[C@@]21C	95.9	–
CCC(C)(C)c1ccc(CC(C)CN2C[C@@H](C)O[C@@H](C)C2)cc1 (some centres not stated)	89.4	–

— PubChem BioAssay (NCATS)
